# Records with an inconclusive call do not appear. This is one part of the list. Entries that show only a call come without a potency. The source made the active and inactive calls. Unless noted, calls come from the whole dose curve; as a rule, active = well fitted curve in the direction sought with a large enough effect; inconclusive = small, poorly fitted or top-dose-only effect, or another doubt; inactive = no such curve, though single readings can be large; an effect the other way counts as inactive or inconclusive.
# Tests used:
# [1] = HTS Assay for Allosteric Antagonists of the Human D2 Dopamine Receptor: Hit Validation in HTRF (AID 624455);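 note: stable D1 dopamine receptor cell line scored for blocking the D1 response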
# Method in brief: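 Inhibition of the D1-mediated response was measured by HTRF. Cells used were a line stably expressing the D1 dopamine receptor.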
# [2] = target: Bifunctional 3'-5' exonuclease/ATP-dependent helicase WRN (Homo sapiens) (UniProt Q14191); assay: qHTS for Inhibitors of WRN Helicase: Confirmatory Assay for Cherry-picked Compounds. (AID 720497); conditions: WRN helicase DNA unwinding, fluorescence kinetic; note: potency is the fitted concentration of half-maximal effect; nearly all actives have a fitted effect of over 65% in size
# Method in brief: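 Compound and 20 nM WRN incubated 15 min, RT. Forked duplex (100 nM) plus ATP (2 mM) added. Fluorescence monitored kinetically and normalized to controls.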
# [3] = qHTS for Inhibitors of WRN Helicase: Thiazole Orange DNA Binding Counterscreen (AID 720499);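 note: drop in dye fluorescence marks compound binding to DNA; nearly all actives have a fitted effect of over 60% in size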
# Method in brief: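 To exclude WRN hits acting through DNA binding, fluorescence of 100 nM thiazole orange bound to 50 nM unlabeled DNA is read (ex 480, em 530 nm) 15 min after compound addition at room temperature.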
# [4] = target: RecQ-like DNA helicase BLM (Homo sapiens) (UniProt P54132); assay: qHTS for Inhibitors of WRN Helicase: BLM Helicase Counterscreen for WRN Inhibitors (AID 720503); conditions: Recombinant BLM helicase DNA unwinding, red fluorescence; note: potency is the fitted concentration of half-maximal effect; nearly all actives have a fitted effect of over 60% in size
# Method in brief: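 Steps: compounds added to 1 nM BLM in pH 8.0 Tris buffer with 2 mM MgCl2; 15 min room-temperature incubation; substrates added (100 nM DNA, 2 mM ATP final); discontinuous kinetic fluorescence measurement, reads spaced 15 min.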
# [5] = target: Tumor susceptibility gene 101 protein (Homo sapiens) (UniProt Q99816); assay: qHTS Assay for Iinhibitors of HIV-1 Budding by Blocking the Interaction of PTAP/TSG101: Hit Validation (AID 651600); note: nearly all actives have a fitted effect of over 70% in size
# Method in brief: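 Measuring PTAP–Tsg101 interaction by FP: protein at 10 uM and fluorescent peptide at 50 nM (final), buffer 10 mM HEPES pH 7.5 with 0.15 M NaCl, 3 mM EDTA, 0.1 mM TCEP, 0.01% Tween 20; 20 min incubation, r.t.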
# [6] = target: Fructose-bisphosphate aldolase (Giardia intestinalis (strain ATCC 50803 / WB clone C6)) (UniProt A8B2U2); assay: qHTS Assay for Inhibitors of Fructose-1,6-bisphosphate Aldolase from Giardia Lamblia: Primary screen confirmation (AID 2787);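 note: aldolase product measured through coupled diaphorase step turning resazurin into fluorescent resorufin; series mostly up to about 58 µM; nearly all actives have a fitted effect of over 45% in size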
# Method in brief: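 FBPA (40 nM in enzyme reagent, with 30 uM ZnCl2) was preincubated 10 min at RT with compound up to 57.5 uM final. Substrate plus coupled detection system was then added, and fluorescence (525/598 nm) was read after 20 min at RT.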
# [7] = qHTS screen for small molecules that inhibit ELG1-dependent DNA repair: Hit Confirmation in Cell-Based Luciferin Assay (AID 624247); note: series mostly up to about 46 µM
# Method in brief: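 Luminescence read by CCD imager after luciferase is added to luciferin substrate reagent pre-mixed with 23 nL compound. No cells are used; the test checks for direct luciferase inhibition.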
# [8] = target: ATPase family AAA domain-containing protein 5 (Homo sapiens) (UniProt Q96QE3); assay: HTS assay for small molecules that inhibit ELG1-dependent DNA repair in human embryonic kidney (HEK293T) cells expressing luciferase-tagged ELG1: Hit Confirmation (AID 624248); conditions: HEK293T ELG1-luciferase levels, luminescence; cells co-treated with 5-fluorouridine; note: potency is the fitted concentration of half-maximal effect; nearly all actives have a fitted effect of over 55% in size
# Method in brief: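 Suppression of ELG1-luciferase signal was read by ONE-Glo luminescence in HEK293T reporter cells after 16 h at 37 C co-treatment with compound and 5-fluorouridine as DNA-damaging agent.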
# [9] = target: ATPase family AAA domain-containing protein 5 (Homo sapiens) (UniProt Q96QE3); assay: qHTS screen for small molecules that inhibit ELG1-dependent DNA repair in human embryonic kidney (HEK293T) cells expressing luciferase-tagged ELG1: Hit Confirmation using MMS Stimulated ELG1 (AID 624249); conditions: HEK293T luciferase-tagged ELG1 level; note: potency is the fitted concentration of half-maximal effect; nearly all actives have a fitted effect of over 60% in size
# Method in brief: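 Two thousand ELG1-luc HEK293T cells per well were dosed with compound and MMS (final 10 µM) and then read for luciferase by Amplight 16 h afterward.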
# [10] = qHTS screen for small molecules that inhibit ELG1-dependent DNA repair: Hit Confirmation with MMS Viability (AID 624251); conditions: Cell viability with MMS; note: potency is the fitted concentration of half-maximal effect; nearly all actives have a fitted effect of over 60% in size
# Method in brief: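 Viability by CellTiter-Glo 16 h after compound addition to ELG1-luciferase HEK293T cells co-treated with 10 µM final MMS; cells seeded at 2,000/well and dosed roughly 5 h post-plating.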
# [11] = target: Luciferin 4-monooxygenase (Photinus pyralis) (UniProt P08659); assay: qHTS screen for small molecules that inhibit ELG1-dependent DNA repair: Hit Confirmation in Biochemical Luciferin Assay (AID 624253); note: series mostly up to about 57 µM
# Method in brief: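 Luminescence from purified firefly luciferase acting on its substrate reagent, with compounds pinned in before the enzyme, read by CCD imager; flags direct luciferase inhibitors.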
# [12] = target: Guanine nucleotide-binding protein G(i) subunit alpha-1 (Homo sapiens) (UniProt P63096); assay: qHTS Assay for Inhibitors of RGS12 GoLoco Motif Activity (Green Fluorophore) (AID 879);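 note: negative values mean loss of peptide binding seen as reduced polarization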
# Method in brief: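 A drop in FITC polarization marked displacement of the FITC-tagged RGS12 GoLoco peptide (10 nM) from Gαi1 (50 nM). Compounds were incubated 10 min at room temperature in Tris pH 7.5 buffer containing 150 mM NaCl, 0.1 mM GDP and 0.05% NP40; unlabeled peptide titration served as control.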
# [13] = qHTS Assay for Identification of Small Molecule Antagonists for NFkB Signaling Pathway (AID 895; active = well fitted inhibition curve with a large enough effect in the signal ratio, with a control signal flat, not every such curve was filed as active; the % refers to the signal ratio)
# Method in brief: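 Beta-lactamase reporter read-out (460 and 530 nm emission ratio, 405 nm excitation, 2 hrs substrate loading RT) after 5 hr stimulation with 10 pM TNF alpha in compound-treated NFkB-bla ME-180 cells in low-serum medium.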
# [14] = target: Cytochrome P450 2C9 (Homo sapiens) (UniProt P11712); assay: qHTS Assay for Inhibitors and Substrates of Cytochrome P450 2C9 (AID 883); note: nearly all actives have a fitted effect of over 60% in size
# Method in brief: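 Turnover of Luciferin-H (100uM, KM) by 10nM human CYP2C9 was measured over 60 min at 37C with NADPH regeneration; inhibitors and some substrates reduce luminescence. Data normalized to sulphaphenazole 57uM.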
# ATPase family AAA domain-containing protein 5 (Homo sapiens), sequence (Q96QE3 whole entry, looked up, the tested form may be a part): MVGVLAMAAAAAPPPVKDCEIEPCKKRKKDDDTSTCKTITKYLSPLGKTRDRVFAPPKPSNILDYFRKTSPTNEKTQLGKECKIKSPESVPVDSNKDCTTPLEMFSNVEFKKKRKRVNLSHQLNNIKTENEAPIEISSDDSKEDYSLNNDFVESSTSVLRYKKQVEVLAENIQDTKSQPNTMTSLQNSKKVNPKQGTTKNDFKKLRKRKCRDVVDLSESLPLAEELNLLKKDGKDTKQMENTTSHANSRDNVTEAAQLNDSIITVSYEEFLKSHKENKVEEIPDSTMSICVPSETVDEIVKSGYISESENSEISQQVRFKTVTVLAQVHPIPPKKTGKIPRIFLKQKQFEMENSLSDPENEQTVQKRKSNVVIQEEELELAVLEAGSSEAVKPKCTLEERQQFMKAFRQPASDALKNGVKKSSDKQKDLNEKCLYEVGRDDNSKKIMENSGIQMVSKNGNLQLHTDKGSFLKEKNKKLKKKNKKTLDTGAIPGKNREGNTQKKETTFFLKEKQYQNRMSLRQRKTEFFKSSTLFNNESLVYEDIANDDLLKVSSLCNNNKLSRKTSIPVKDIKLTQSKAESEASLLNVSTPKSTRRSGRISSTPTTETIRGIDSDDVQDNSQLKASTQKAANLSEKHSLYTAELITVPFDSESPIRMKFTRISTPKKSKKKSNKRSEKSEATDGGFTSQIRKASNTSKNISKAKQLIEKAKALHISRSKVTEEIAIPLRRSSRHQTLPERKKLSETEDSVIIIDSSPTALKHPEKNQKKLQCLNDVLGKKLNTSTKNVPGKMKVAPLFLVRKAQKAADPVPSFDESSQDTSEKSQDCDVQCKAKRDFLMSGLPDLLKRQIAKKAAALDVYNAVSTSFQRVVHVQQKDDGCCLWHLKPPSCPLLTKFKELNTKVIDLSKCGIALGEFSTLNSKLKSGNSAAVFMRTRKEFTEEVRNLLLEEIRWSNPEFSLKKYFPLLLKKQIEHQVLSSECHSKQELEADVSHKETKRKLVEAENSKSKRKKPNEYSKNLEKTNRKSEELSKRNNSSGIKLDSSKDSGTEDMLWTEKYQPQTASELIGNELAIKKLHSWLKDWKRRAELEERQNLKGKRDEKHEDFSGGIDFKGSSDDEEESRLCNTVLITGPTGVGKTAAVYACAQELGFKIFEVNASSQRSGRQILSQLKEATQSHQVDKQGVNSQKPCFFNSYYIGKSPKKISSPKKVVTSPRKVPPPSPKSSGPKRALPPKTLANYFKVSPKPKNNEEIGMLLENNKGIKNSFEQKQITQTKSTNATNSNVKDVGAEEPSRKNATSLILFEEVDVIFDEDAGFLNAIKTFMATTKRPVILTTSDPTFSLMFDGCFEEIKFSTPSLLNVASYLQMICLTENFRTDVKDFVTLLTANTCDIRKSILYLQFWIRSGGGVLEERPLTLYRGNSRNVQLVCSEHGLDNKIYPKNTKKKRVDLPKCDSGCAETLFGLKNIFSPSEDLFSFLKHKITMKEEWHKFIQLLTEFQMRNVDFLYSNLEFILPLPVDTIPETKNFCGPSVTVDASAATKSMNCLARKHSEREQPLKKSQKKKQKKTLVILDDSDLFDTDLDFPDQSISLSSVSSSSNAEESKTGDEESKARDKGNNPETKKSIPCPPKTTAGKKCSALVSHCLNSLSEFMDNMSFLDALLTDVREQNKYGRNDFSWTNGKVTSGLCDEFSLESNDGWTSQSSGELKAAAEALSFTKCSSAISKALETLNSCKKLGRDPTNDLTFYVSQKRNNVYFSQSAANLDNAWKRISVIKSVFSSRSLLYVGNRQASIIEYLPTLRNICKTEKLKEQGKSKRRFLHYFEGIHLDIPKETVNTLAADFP
# Cytochrome P450 2C9 (Homo sapiens), sequence (P11712 whole entry, looked up): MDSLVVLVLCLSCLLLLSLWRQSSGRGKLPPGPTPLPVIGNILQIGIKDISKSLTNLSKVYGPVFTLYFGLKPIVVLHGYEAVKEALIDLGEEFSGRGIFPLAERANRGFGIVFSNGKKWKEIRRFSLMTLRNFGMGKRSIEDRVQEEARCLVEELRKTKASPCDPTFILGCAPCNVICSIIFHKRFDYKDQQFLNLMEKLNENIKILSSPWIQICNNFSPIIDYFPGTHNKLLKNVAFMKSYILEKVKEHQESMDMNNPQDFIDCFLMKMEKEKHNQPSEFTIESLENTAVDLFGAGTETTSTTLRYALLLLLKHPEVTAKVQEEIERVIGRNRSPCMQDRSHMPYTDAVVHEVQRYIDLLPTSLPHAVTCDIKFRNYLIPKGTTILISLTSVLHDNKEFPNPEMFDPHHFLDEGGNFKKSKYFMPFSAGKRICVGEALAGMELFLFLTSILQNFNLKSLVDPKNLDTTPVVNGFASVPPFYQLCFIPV
# RecQ-like DNA helicase BLM (Homo sapiens), sequence (P54132 whole entry, looked up): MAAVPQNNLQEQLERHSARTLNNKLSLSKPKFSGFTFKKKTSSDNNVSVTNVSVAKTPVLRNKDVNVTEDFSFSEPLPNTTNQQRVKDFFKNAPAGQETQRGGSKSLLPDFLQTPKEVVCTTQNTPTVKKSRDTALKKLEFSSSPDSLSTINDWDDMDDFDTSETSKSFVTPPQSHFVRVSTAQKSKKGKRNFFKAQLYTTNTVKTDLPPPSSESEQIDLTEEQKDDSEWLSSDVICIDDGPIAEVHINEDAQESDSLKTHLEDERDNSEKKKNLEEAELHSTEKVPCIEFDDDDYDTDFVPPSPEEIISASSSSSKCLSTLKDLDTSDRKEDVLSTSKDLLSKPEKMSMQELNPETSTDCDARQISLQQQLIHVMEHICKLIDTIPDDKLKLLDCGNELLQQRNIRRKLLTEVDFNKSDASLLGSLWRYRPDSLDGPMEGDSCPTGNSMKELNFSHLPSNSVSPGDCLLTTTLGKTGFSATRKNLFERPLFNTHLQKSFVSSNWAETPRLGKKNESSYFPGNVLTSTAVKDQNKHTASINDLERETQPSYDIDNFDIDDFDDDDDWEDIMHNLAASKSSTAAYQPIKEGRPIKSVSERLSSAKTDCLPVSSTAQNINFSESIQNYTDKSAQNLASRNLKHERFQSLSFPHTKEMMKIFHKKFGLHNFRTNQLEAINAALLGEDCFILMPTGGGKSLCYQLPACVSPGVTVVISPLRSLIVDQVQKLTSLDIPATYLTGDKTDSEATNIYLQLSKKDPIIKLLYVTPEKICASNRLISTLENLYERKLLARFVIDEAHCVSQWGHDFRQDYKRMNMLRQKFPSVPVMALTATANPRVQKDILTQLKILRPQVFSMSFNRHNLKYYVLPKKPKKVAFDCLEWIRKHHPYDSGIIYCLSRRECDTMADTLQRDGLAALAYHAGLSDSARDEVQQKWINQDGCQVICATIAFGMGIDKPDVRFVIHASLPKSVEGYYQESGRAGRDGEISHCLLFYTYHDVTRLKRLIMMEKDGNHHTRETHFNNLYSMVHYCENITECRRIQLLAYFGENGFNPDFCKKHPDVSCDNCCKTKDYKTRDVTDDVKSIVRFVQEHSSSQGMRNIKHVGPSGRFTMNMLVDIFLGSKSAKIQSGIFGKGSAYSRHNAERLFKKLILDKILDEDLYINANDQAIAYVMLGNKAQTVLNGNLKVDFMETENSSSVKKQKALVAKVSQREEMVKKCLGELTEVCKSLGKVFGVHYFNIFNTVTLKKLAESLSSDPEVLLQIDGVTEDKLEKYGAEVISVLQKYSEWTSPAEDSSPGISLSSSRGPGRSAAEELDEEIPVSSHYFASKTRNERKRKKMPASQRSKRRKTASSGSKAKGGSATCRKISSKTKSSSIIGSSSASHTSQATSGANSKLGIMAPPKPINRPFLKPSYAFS
# Tumor susceptibility gene 101 protein (Homo sapiens), sequence (Q99816 whole entry, looked up): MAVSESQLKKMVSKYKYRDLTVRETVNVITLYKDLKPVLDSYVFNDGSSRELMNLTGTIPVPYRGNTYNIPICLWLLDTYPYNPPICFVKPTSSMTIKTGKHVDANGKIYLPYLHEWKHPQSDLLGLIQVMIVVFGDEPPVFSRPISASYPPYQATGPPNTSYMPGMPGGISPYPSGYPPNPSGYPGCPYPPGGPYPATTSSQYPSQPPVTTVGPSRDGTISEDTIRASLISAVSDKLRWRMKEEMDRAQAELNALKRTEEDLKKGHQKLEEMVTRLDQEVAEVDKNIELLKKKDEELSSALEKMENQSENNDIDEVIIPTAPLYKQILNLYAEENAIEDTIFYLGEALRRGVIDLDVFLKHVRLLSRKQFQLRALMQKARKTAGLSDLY
# Guanine nucleotide-binding protein G(i) subunit alpha-1 (Homo sapiens), sequence (P63096 whole entry, looked up): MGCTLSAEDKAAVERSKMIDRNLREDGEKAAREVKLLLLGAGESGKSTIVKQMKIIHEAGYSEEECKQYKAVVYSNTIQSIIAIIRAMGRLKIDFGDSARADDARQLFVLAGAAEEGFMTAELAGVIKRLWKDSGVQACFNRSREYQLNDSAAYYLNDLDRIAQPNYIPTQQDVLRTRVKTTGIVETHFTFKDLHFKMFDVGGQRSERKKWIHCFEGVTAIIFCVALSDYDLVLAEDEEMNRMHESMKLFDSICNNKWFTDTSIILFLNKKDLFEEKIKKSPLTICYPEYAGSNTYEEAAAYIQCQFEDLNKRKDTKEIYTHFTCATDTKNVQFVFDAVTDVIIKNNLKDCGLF
# Fructose-bisphosphate aldolase (Giardia intestinalis (strain ATCC 50803 / WB clone C6)), sequence (A8B2U2 whole entry, looked up): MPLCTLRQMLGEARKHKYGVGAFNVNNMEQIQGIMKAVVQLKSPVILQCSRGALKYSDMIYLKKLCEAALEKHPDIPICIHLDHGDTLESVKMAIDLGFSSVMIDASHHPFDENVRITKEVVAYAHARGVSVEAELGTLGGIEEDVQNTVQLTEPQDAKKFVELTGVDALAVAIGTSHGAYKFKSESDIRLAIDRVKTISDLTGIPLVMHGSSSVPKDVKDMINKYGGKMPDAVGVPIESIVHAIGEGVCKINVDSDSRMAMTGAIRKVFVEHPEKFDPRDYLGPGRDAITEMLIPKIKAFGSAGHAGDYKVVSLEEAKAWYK
smiles,measurement,setting,value
CC[C@@H](CO)Nc1nc(NCc2ccccc2)c2ncn(C(C)C)c2n1,outcome,[1],inactive
N#Cc1ccccc1CN1C(=O)S/C(=C/c2cccn2-c2cccc(C(=O)O)c2)C1=O,Potency,[2],21.5 µM (active)
same,outcome,[3],inactive
same,Potency,[4],17.1 µM (active)
Oc1ccc2ccccc2c1N=Nc1nccs1,outcome,[5],inactive
Cc1nnc(N/N=C/c2ccccn2)[nH]c1=O,outcome,[6],inactive
same,outcome,[7],inactive
same,Potency,[8],2.23 µM (active)
same,Potency,[9],2.5 µM (active)
same,Potency,[10],7.06 µM (active)
same,outcome,[11],inactive
Cc1cn([C@H]2C[C@H](N=[N+]=[N-])[C@H](CO)O2)c(=O)[nH]c1=O,outcome,[12],inactive
same,Potency,[13],inactive
COc1ccc2cc1Oc1ccc(cc1)C[C@H]1c3cc(c(OC)cc3CCN1C)Oc1c(OC)c(OC)cc3c1[C@@H](C2)N(C)CC3,Potency,[14],inactive
